The sequences below were run against ARPC4 (assay: pooled miR-30 sensor sort-seq; sequence = guide strand). Conditions: shRNA.
Note: reference of the scale not given here.

| Sequence | sensor-assay potency score (higher = more potent) |
| --- | --- |
| TTGACTGACAGCTTCATCTCAC | 0.494 |
| TGTGTTTGTACATCTGCTCTGT | 0.568 |
| AAATCTTCTCGATCTCATCAGC | -0.856 |
| TTTTCCTTCTCATTCCTGCTGA | 0.452 |
| TGTCGTTCCACAACCTGGGAGG | -0.878 |
| TTCACAGCAATGCTGACCCGGA | -0.48 |
| TGTAACAGGAGCTCTTTGCTAC | -0.241 |
| TGTTTGTACATCTGCTCTGTGT | -0.895 |
| TTTGCTACTCCTGACTTCCACT | -1.07 |
| TTGTGTTTGTACATCTGCTCTG | 0.407 |
| TTCATCTCACTGATCTCCTTGT | 0.358 |

Each sequence was assayed against ASB15 in the same assay as above. Conditions: shRNA.

| Sequence | sensor-assay potency score (higher = more potent) |
| --- | --- |
| TATCTTTGAATAGCTGGTGGTA | -0.545 |
| TGTATCTTTGAATAGCTGGTGG | -0.176 |
| TTTATATTTTACATACTCCTGG | -0.0391 |
| TTACACAAGATGTCCATCCTGG | 0.839 |
| TTTCACAGCAATCAGAAGGGGG | -0.119 |
| TTTATTACACAAGATGTCCATC | -0.601 |
| TTAGCTGAATATCATAACTTGT | -0.69 |
| TTTTTCATCAGCTTCATCCATT | -0.484 |
| TATGTATCTTTGAATAGCTGGT | -0.171 |

Each sequence was assayed against ASCC1 in the same assay as above. Conditions: shRNA.

| Sequence | sensor-assay potency score (higher = more potent) |
| --- | --- |
| TCAACTAATTCTTGTAGCCTGT | -0.154 |
| TTTCACACTATTCCACTCTTTC | -0.561 |
| TTCTTCATGTTGATAGGTCTGT | 1.07 |
| TCTCTTTCCAACTATATGCTTA | -0.403 |
| TCCATTTCTATTTTCTTCCTAG | -0.685 |
| TCTTGGACTGGATTCTTCCTGT | 0.362 |
| TTGGACTGGATTCTTCCTGTAA | -0.381 |
| TAGACCGGAATCCTTGTGGGGT | -0.676 |
| AATTACACCATTTCGATGCTGG | 0.516 |
| TAGCATCTCACATGTCTGCTGG | 0.184 |
| TAGAAGTTCTCAAACAACTTTA | -0.0661 |
| TATGCTTATAGAGCAAGCTGGG | -1 |

These sequences were tested against ASCL1 in the same assay as above. Conditions: shRNA.

| Sequence | sensor-assay potency score (higher = more potent) |
| --- | --- |
| TTGGGCGCTGACTTGTGACCGC | -0.646 |
| TTTGAGTTTGGACAGTAGCTGC | -0.582 |
| TACTCATCTTCTTGTTGGCCGC | -0.58 |
| TGTCGCTTGACTTGCTTGGGCG | -1.29 |
| TTGGTGCTGAAGTACAACTGGT | -0.518 |
| TACATTAACAACATTTCTATAA | -1.04 |
| TAATACATTAACAACATTTCTA | 0.433 |
| AAGTCGTTGGAGTAGTTGGGGG | -0.573 |

From the OligoGym collection
